{"source": "ChEMBL document CHEMBL2218924", "about": "“A broad activity screen in support of a chemogenomic map for kinase signalling research and drug discovery” (Biochem J, 2013)"}
{"molecular_target": "T1, Serine/threonine-protein kinase ULK2 (Homo sapiens) (UniProt Q8IYT8)", "T1 sequence (whole entry)": "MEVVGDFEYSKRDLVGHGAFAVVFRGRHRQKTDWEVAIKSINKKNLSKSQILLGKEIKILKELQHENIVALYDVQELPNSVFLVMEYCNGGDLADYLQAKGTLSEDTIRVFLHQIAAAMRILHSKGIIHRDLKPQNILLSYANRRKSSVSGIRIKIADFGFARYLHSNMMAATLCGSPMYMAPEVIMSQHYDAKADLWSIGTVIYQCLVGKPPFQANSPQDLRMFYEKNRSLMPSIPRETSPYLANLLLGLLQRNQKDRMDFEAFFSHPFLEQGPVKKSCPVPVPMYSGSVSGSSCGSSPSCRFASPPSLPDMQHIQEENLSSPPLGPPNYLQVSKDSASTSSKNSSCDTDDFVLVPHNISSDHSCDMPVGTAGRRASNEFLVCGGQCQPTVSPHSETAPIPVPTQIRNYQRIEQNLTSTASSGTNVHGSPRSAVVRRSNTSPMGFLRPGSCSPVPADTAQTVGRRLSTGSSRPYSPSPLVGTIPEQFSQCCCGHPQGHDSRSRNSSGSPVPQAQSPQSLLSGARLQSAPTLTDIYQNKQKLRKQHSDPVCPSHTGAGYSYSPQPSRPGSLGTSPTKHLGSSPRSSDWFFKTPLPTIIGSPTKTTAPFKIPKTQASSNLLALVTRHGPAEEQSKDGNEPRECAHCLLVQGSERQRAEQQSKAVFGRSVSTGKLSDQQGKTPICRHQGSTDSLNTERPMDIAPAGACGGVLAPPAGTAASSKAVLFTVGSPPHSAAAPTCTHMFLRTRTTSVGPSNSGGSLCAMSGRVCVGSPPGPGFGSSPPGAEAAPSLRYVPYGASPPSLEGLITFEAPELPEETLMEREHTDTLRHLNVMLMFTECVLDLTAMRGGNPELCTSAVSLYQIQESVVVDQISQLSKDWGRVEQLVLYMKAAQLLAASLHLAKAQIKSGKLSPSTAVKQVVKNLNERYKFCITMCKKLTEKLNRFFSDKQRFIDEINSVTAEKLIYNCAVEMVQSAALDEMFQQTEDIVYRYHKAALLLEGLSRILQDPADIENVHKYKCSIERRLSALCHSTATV", "conditions": "at 10 µM", "units": {"residual activity": "%"}}
{"smiles": "O=C(Nc1cccc(Nc2cc(Nc3cccc(C(F)(F)F)c3)ncn2)c1)C1CC1", "residual activity": 103}
{"smiles": "O=C1NC(=O)/C(=C/c2ccc3c(c2)OC(F)(F)O3)S1", "residual activity": 97}
{"smiles": "O=C1c2ccccc2-[n+]2ccc3c([nH]c4ccccc43)c21", "residual activity": 96}
{"smiles": "CCN(CC)CCCCN1c2ccccc2Oc2ccc(Cl)cc21", "residual activity": 96}
{"smiles": "CO[C@H]1[C@@H](OC)C[C@H](C)[C@@H](OC)C2=CC(=O)C=C(NC(=O)/C(C)=C/C=C/[C@H](OC)[C@@H](OC(N)=O)/C(C)=C/[C@@H]1C)C2=O", "residual activity": 95}
{"smiles": "c1ccc(-c2n[nH]c3c2oc2ccccc23)cc1", "residual activity": 86}
{"smiles": "C[C@@H](N)[C@H]1CC[C@H](C(=O)Nc2ccncc2)CC1", "residual activity": 39}
{"smiles": "CO[C@@H]1[C@H](N(C)C(=O)c2ccccc2)C[C@H]2O[C@]1(C)n1c3ccccc3c3c4c(c5c6ccccc6n2c5c31)C(=O)NC4", "residual activity": 76}
{"smiles": "c1ccc(-c2n[nH]cc2-c2ccnc3ccccc23)nc1", "residual activity": 97}
{"smiles": "CC(=O)O/N=C1\\C(=C2\\C(=O)Nc3cc(Br)ccc32)Nc2ccccc21", "residual activity": 101}
{"smiles": "CN(C)CCCn1cc(C2=C(c3c[nH]c4ccccc34)C(=O)NC2=O)c2ccccc21", "residual activity": 88}
{"smiles": "Nc1cccc(-c2cc3c(Oc4cccc(O)c4)ncnc3[nH]2)c1", "residual activity": 76}
{"smiles": "CC(C)n1cnc2c(NCc3ccccc3)nc(NCCCO)nc21", "residual activity": 101}
{"smiles": "CC(C)n1cnc2/c(=N/c3cccc(Cl)c3)nc(NCCO)[nH]c21", "residual activity": 31}
{"molecular_target": "T2, Serine/threonine-protein kinase ULK3 (Homo sapiens) (UniProt Q6PHR2)", "T2 sequence (whole entry)": "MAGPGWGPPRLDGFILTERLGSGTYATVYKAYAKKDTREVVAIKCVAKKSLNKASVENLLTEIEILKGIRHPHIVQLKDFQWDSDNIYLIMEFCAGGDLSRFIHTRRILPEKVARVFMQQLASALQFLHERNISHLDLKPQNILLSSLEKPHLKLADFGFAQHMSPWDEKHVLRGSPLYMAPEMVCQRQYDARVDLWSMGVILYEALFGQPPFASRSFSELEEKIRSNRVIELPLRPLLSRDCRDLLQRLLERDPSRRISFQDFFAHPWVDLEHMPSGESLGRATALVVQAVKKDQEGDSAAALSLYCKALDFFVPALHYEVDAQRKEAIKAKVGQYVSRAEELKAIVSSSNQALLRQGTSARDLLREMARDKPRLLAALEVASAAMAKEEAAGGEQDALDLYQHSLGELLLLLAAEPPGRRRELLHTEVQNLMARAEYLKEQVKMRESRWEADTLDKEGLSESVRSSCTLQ", "conditions": "at 1 µM", "units": {"residual activity": "%"}}
{"smiles": "O=Nc1c(-c2c(O)[nH]c3ccccc23)[nH]c2ccccc12", "residual activity": 55}
{"smiles": "Cc1cc(Nc2nc(-c3ccccc3)nc3ccccc23)n[nH]1", "residual activity": 29}
{"smiles": "Cc1cncc2cccc(S(=O)(=O)N3CCCN(C(=O)CN)C[C@H]3C)c12", "residual activity": 97}
{"smiles": "COc1cc2ncnc(N3CCN(C(=O)Nc4ccc(Oc5ccccc5)cc4)CC3)c2cc1OC", "residual activity": 97}
{"smiles": "N#Cc1cnc2cnc(NCc3cccnc3)cc2c1Nc1ccc(F)c(Cl)c1", "residual activity": 100}
{"smiles": "O=C1Nc2ccccc2/C1=C1/Nc2ccccc2/C1=N\\OCCC(O)CO", "note": "(stereo not drawn)", "residual activity": 27}
{"smiles": "Oc1c2ccccc2c2c3c(cccc13)N=N2", "residual activity": 73}
{"smiles": "COc1cccc(-c2cc(=O)c3ccccc3o2)c1N", "residual activity": 100}
{"smiles": "Cc1cccc(-c2[nH]c(C(C)(C)C)nc2-c2ccc3c(c2)OCO3)n1", "residual activity": 104}
{"smiles": "CNc1cc2c(Nc3cccc(Br)c3)ncnc2cn1", "residual activity": 103}
{"smiles": "O=[N+]([O-])c1ccc(-c2nc(-c3ccc(F)cc3)c(-c3ccncc3)[nH]2)cc1", "residual activity": 103}
{"smiles": "O=C(O)c1ccc2c3c1cccc3c(=O)n1c3ccccc3nc21", "residual activity": 91}
{"smiles": "Cn1nc2c3c(cccc31)C(=O)c1ccccc1-2", "residual activity": 89}
{"smiles": "CCN(CC)C(=O)c1ccc(Nc2nc(OCC3CCCCC3)c3nc[nH]c3n2)cc1", "residual activity": 36}
{"smiles": "CO[C@H]1C[C@@H]2CC[C@@H](C)[C@@](O)(O2)C(=O)C(=O)N2CCCC[C@H]2C(=O)O[C@H]([C@H](C)C[C@@H]2CC[C@@H](O)[C@H](OC)C2)CC(=O)[C@H](C)/C=C(\\C)[C@@H](O)[C@@H](OC)C(=O)[C@H](C)C[C@H](C)/C=C/C=C/C=C/1C", "residual activity": 100}
{"smiles": "COc1cc2ncnc(Nc3ccc(O)c(Br)c3)c2cc1OC", "residual activity": 91}
{"smiles": "COc1cc2ncnc(Nc3ccc(NC(=O)c4ccccc4)cc3)c2cc1OC", "residual activity": 99}
{"smiles": "O=C(Nc1cccc(Nc2cc(Nc3cccc(C(F)(F)F)c3)ncn2)c1)C1CC1", "residual activity": 110}
{"smiles": "O=C1NC(=O)/C(=C/c2ccc3c(c2)OC(F)(F)O3)S1", "residual activity": 105}
{"smiles": "O=C1c2ccccc2-[n+]2ccc3c([nH]c4ccccc43)c21", "residual activity": 92}
{"smiles": "Ic1cccc(CSc2nnc(-c3ccncc3)o2)c1", "residual activity": 86}
{"smiles": "CCN(CC)CCCCN1c2ccccc2Oc2ccc(Cl)cc21", "residual activity": 111}
{"smiles": "CO[C@H]1[C@@H](OC)C[C@H](C)[C@@H](OC)C2=CC(=O)C=C(NC(=O)/C(C)=C/C=C/[C@H](OC)[C@@H](OC(N)=O)/C(C)=C/[C@@H]1C)C2=O", "residual activity": 88}
{"smiles": "C[C@@H](N)[C@H]1CC[C@H](C(=O)Nc2ccncc2)CC1", "residual activity": 95}
{"smiles": "N#CC(C#N)=C(N)/C(C#N)=C/c1ccc(O)cc1", "residual activity": 100}
{"smiles": "O=C1Nc2ccc(Br)cc2/C1=C\\c1cc2c([nH]1)CCCC2", "residual activity": 52}
{"smiles": "CO[C@@H]1[C@H](N(C)C(=O)c2ccccc2)C[C@H]2O[C@]1(C)n1c3ccccc3c3c4c(c5c6ccccc6n2c5c31)C(=O)NC4", "residual activity": 17}
{"smiles": "c1ccc(-c2n[nH]cc2-c2ccnc3ccccc23)nc1", "residual activity": 100}
{"smiles": "CC(=O)O/N=C1\\C(=C2\\C(=O)Nc3cc(Br)ccc32)Nc2ccccc21", "residual activity": 95}
